# Experimental data: PubChem BioAssay
# For some of these results: Potency and affinity values are given separately. The source made the active and inactive calls. Entries that show only a call come without a potency. Unless noted, how the calls were made is not given here.
# Key:
# [1] = antimalarial activity against Dd2 strain (AID 2302;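 active means growth inhibition above 50% at the single 2 µM test dose, taken to imply half-maximal potency below 2 µM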); details: P. falciparum Dd2 in RBCs, LDH growth readout, 72 h; at 2 µM; active compounds read high
# [2] = human hepatoma cell viability loss – ATP luminescence, cytotoxicity control for P. falciparum antimalarial project, primary screen (AID 2303;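 active means inhibition above 50%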); details: HepG2 viability, 24-48 h, at 10 µM, active compounds read high
# [3] = molecular target: L-lactate dehydrogenase (Plasmodium falciparum (isolate CDC / Honduras)) (UniProt Q27743); experiment: PfLDH activity inhibition – cell lysate, 3D7 strain, counter-screen for P. falciparum growth inhibition project (AID 2304); details: P. falciparum 3D7 crude extract, LDH APAD/NBT absorbance; at 2 µM; active compounds read high
# [4] = inhibition of 3D7 malaria parasite growth – strain 3D7 (AID 2306); details: P. falciparum 3D7 erythrocytic growth, LDH absorbance, 72 h; at 2 µM; active compounds read high
# [5] = molecular target: Calcium-dependent protein kinase 1 (Plasmodium falciparum (isolate 3D7)) (UniProt P62344); experiment: PfCDPK1 kinase inhibitors, biochemical, TCAMS library (AID 1159585; cut-off not given, nearly all actives have IC50 up to about 0.98 µM;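 further: inhibitors leave more ATP so luminescence rises with inhibition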); details: recombinant PfCDPK1, Kinase-Glo ATP depletion luminescence
# [6] = molecular target: Plasmodium falciparum protein kinase 6 (PK6, PF3D7_1337100) (UniProt Q8IDW1); experiment: PfPK6 kinase inhibitors, biochemical, TCAMS library (AID 1159586); details: recombinant PfPK6, Kinase-Glo ATP depletion luminescence
# [7] = molecular target: Protein kinase 7 (PK7), Plasmodium falciparum 3D7 (PF3D7_0213400) (UniProt Q7YTF7); experiment: inhibition of Plasmodium PK7 catalytic activity – biochemical, TCAMS antimalarial set, Kinase-Glo luminescence (AID 1159587); details: recombinant PfPK7, Kinase-Glo ATP depletion luminescence
# [8] = molecular target: Calcium-dependent protein kinase 4 (Plasmodium falciparum (isolate 3D7)) (UniProt Q8IBS5); experiment: PfCDPK4 kinase inhibitors, biochemical, TCAMS library (AID 1159588; cut-off not given, nearly all actives have IC50 up to about 0.91 µM); details: recombinant PfCDPK4, Kinase-Glo ATP depletion luminescence
# Sequence of Calcium-dependent protein kinase 4 (Plasmodium falciparum (isolate 3D7)) (Q8IBS5 whole entry, looked up): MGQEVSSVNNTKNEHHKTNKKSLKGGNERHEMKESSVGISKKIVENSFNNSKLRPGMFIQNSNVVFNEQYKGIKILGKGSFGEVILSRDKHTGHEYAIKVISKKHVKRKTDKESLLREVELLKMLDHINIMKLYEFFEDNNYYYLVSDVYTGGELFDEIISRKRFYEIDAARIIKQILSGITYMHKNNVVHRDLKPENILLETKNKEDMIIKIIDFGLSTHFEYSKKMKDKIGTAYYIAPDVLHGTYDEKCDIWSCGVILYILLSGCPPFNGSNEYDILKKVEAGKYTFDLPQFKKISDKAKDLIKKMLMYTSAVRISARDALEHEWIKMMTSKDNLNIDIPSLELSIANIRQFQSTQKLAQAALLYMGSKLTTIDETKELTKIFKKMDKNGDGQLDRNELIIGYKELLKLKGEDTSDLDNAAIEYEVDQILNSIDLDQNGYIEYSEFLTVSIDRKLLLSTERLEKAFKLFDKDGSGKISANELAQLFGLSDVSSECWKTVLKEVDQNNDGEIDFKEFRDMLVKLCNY
# Sequence of L-lactate dehydrogenase (Plasmodium falciparum (isolate CDC / Honduras)) (Q27743 whole entry, looked up): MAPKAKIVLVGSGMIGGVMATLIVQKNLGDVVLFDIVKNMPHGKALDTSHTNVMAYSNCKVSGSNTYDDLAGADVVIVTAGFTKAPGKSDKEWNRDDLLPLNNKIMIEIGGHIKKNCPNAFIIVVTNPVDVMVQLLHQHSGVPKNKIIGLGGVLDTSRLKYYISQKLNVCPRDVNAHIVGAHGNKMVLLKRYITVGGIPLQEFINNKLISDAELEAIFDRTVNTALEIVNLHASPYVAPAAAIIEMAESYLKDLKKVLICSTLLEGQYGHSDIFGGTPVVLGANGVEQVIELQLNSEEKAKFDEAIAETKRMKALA
# Sequence of Plasmodium falciparum protein kinase 6 (PK6, PF3D7_1337100) (Q8IDW1 1-305): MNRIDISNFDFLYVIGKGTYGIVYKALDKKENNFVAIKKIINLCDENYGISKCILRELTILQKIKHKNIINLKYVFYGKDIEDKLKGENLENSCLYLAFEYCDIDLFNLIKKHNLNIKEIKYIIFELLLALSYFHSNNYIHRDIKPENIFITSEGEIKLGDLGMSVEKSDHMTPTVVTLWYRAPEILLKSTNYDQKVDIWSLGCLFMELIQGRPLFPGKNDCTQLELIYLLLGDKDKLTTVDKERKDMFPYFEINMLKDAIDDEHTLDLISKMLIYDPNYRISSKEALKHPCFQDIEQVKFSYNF
# Sequence of Protein kinase 7 (PK7), Plasmodium falciparum 3D7 (PF3D7_0213400) (Q7YTF7 1-343): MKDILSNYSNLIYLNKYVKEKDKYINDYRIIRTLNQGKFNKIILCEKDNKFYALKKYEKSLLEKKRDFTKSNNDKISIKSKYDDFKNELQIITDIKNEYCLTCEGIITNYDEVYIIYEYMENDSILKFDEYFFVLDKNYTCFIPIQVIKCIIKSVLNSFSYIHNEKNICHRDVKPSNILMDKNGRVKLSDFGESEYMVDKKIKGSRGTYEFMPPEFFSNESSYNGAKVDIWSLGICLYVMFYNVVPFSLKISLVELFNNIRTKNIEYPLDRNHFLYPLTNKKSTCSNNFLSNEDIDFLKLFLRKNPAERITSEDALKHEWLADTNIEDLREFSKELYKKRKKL
# Sequence of Calcium-dependent protein kinase 1 (Plasmodium falciparum (isolate 3D7)) (P62344 whole entry, looked up): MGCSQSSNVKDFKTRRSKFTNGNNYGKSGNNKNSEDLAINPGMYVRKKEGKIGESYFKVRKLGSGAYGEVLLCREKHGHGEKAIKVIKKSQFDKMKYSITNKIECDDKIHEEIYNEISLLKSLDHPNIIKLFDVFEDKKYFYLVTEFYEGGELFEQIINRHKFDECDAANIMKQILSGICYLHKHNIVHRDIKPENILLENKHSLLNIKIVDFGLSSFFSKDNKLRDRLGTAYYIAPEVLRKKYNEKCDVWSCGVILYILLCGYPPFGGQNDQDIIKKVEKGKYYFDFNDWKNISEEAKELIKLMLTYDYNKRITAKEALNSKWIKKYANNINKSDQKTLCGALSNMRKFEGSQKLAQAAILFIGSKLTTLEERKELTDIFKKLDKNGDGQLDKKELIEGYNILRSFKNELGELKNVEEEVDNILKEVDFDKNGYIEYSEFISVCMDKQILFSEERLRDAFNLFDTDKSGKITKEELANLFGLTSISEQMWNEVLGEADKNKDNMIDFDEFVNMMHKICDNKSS
SMILES,growth inhibition [1],inhibition [2],inhibition [3],growth inhibition [4],outcome [5],outcome [6],outcome [7],outcome [8]
Oc1cc(Nc2ccnc3cc(-c4ccc(CN5CCCCC5)o4)c(Cl)cc23)c(Cl)cc1F,64% (active),-10% (inactive),-5% (inactive),102% (active),inactive,inactive,inactive,inactive
CCCNCc1ccc(-c2ccc(CN(Cc3cnc(C)cn3)C(=O)/C=C/c3ccccc3C)cc2)nc1,15% (inactive),7% (inactive),5% (inactive),95% (active),inactive,inactive,inactive,inactive
O=c1cc(NCCCNCc2cc(Cl)cc(Cl)c2OCc2ccc(Cl)cc2)[nH]c2ccccc12,53% (active),6% (inactive),3% (inactive),98% (active),inactive,inactive,inactive,inactive
Cc1ccc2[nH]c3c(NCCN(C)C)ncnc3c2c1,5% (inactive),9% (inactive),0% (inactive),99% (active),inactive,inactive,inactive,inactive
CCC(C(=O)Nc1ccccc1)n1nc(-c2ccc(C)c(S(=O)(=O)N3CCCCC3)c2)ccc1=O (stereo not drawn),67% (active),-2% (inactive),4% (inactive),85% (active),inactive,inactive,inactive,inactive
Cc1noc(C)c1-c1ccc2c(Nc3ccc(C(F)(F)F)cc3)c(C(N)=O)cnc2c1,95% (active),1% (inactive),6% (inactive),100% (active),inactive,inactive,inactive,inactive
COc1cc(Cc2cnc(N)nc2N)cc(OCCn2ccccc2=O)c1OC,-3% (inactive),4% (inactive),2% (inactive),97% (active),inactive,inactive,inactive,inactive
COc1ccc2c(c1)Sc1ccccc1C(N1CCN(CCO)CC1)C2 (stereo not drawn),4% (inactive),11% (inactive),-3% (inactive),95% (active),inactive,inactive,inactive,inactive
CCCNc1ccc2nccc(CCN3CCC(NCc4ccc5c(n4)NC(=O)CS5)CC3)c2n1,-1% (inactive),24% (inactive),-1% (inactive),103% (active),inactive,inactive,inactive,inactive
Cc1cc(NCCC(=O)NCCOc2ccccc2)nc(NCCc2ccc(F)cc2)n1,4% (inactive),14% (inactive),2% (inactive),97% (active),inactive,inactive,inactive,inactive
COc1ccc(CN2CCCC(Nc3ccc(F)c(F)c3)C2)c(O)c1 (stereo not drawn),83% (active),14% (inactive),3% (inactive),95% (active),inactive,inactive,inactive,inactive
Cc1[nH]c(C)c(-c2ccc(-c3ccc(OC(F)(F)F)cc3)cc2)c(=O)c1Cl,97% (active),24% (inactive),1% (inactive),98% (active),inactive,inactive,inactive,inactive
c1cc(CN2CCCCC2)cc(OCCCNc2ccnc3ccccc23)c1,99% (active),48% (inactive),-1% (inactive),100% (active),inactive,inactive,inactive,inactive
Cc1cc(Cl)ccc1NC(=O)Nc1ccc2nccc(N3CCN(C)CC3)c2c1,74% (active),-1% (inactive),1% (inactive),101% (active),inactive,inactive,inactive,inactive
CC(=O)Nc1ccc(OCCN(Cc2ccccc2OC(F)(F)F)c2ccc(C(F)(F)F)c(C#N)c2)c(Cl)c1,96% (active),8% (inactive),5% (inactive),96% (active),inactive,inactive,inactive,inactive
CCNc1cc(C(=O)N[C@@H](Cc2ccccc2)[C@H](O)CN[C@H](C)c2ccccc2)cc(N2CCCC2=O)c1,99% (active),-1% (inactive),6% (inactive),97% (active),inactive,inactive,inactive,inactive
CCCCN(CCCC)CC(O)c1cc(-c2ccc(Cl)cc2)nc2c(Cl)cc(Cl)cc12 (stereo not drawn),97% (active),-12% (inactive),1% (inactive),97% (active),inactive,inactive,inactive,inactive
N#Cc1ccc(N(CCOC(=O)c2ccccc2)Cc2ccccc2C(F)(F)F)cc1C(F)(F)F,67% (active),6% (inactive),-1% (inactive),92% (active),inactive,inactive,inactive,inactive
O=C(CCc1cnc[nH]1)Nc1cccc(-c2ccc(-c3nc4ccc(F)cc4[nH]3)cc2)c1,79% (active),18% (inactive),-1% (inactive),101% (active),inactive,inactive,inactive,inactive
NC(N)=Nc1nc(-c2ccc(N=C(N)N3CCC[C@H]3CN3CCCC3)cc2)cs1,66% (active),6% (inactive),1% (inactive),82% (active),inactive,inactive,inactive,inactive
CN1CCCN(Cc2ccc(-c3cccc(NC(=O)c4cccc(Cl)c4)c3)cc2)CC1,32% (inactive),33% (inactive),-3% (inactive),100% (active),inactive,inactive,inactive,inactive

SMILES,growth inhibition [1],inhibition [2],inhibition [3],growth inhibition [4],outcome [5],outcome [6],outcome [7],outcome [8]
COc1ccc(NC(=O)/C=C/c2ccccc2Cl)cc1OCCN1CCC(N(C)C)CC1,19% (inactive),18% (inactive),-2% (inactive),89% (active),inactive,inactive,inactive,inactive
CCC[C@@H]([C@@H](CC1CCCCC1)C(=O)N[C@H](C(=O)Nc1nccs1)C(C)(C)SC)N(O)C=O,98% (active),51% (active),7% (inactive),97% (active),inactive,inactive,inactive,inactive
Cc1sc2nc(CSc3ccccc3)nc(N3CCN(CC(=O)N4CCCC4)CC3)c2c1C,69% (active),19% (inactive),2% (inactive),91% (active),inactive,inactive,inactive,inactive
O=S(=O)(c1c(Cl)cc(Cl)cc1Cl)N1CCCCC(c2ccc(Cl)cc2)=N1,93% (active),11% (inactive),3% (inactive),95% (active),inactive,inactive,inactive,inactive
CS(=O)(=O)c1ccc2nc(-c3cc(-c4cccc(F)c4)cnc3N)[nH]c2c1,71% (active),33% (inactive),4% (inactive),102% (active),inactive,inactive,inactive,inactive
Cc1nc2c(s1)c(=O)cc(CCc1cccc(F)c1F)n2CC(=O)N(Cc1ccc(-c2ccc(C(F)(F)F)cc2)cc1)C1CCN(C(C)C)CC1,82% (active),98% (active),0% (inactive),100% (active),inactive,inactive,inactive,inactive
COc1cc(C(=O)N2CCN(C(C)C)CC2)ccc1CN(C)CCCN1CCN(c2cccc(Cl)c2Cl)CC1,87% (active),56% (active),0% (inactive),101% (active),inactive,inactive,inactive,inactive
Cc1cccc(Nc2nc(C)cc(N3CCCN(CC4CCCCC4)CC3)n2)c1,21% (inactive),20% (inactive),-2% (inactive),83% (active),inactive,inactive,inactive,inactive
O=C(NCC1CCC(C(=O)NCCc2ccc(Cl)c(Cl)c2)CC1)c1ccc(O)c(-c2ccc(Cl)c(Cl)c2)c1 (stereo not drawn),12% (inactive),-5% (inactive),-1% (inactive),94% (active),inactive,inactive,inactive,inactive
COCC(C)n1c(SC(C)C(=O)Nc2cc([N+](=O)[O-])ccc2Cl)nc2ccccc2c1=O (stereo not drawn),94% (active),-8% (inactive),2% (inactive),95% (active),inactive,inactive,inactive,inactive
Oc1ccc(CCNc2nc(NCCCOc3ccccc3-c3ccncc3)nc(N3CCNCC3)n2)cc1,-3% (inactive),8% (inactive),1% (inactive),96% (active),inactive,inactive,inactive,inactive
O=C(N[C@@H](Cc1ccccc1)C(=O)NCCN1CCOCC1)c1ccc(O)c(-c2ccc(Cl)c(Cl)c2)c1,31% (inactive),-4% (inactive),5% (inactive),97% (active),inactive,inactive,inactive,inactive
CN1CCC(NCCS(=O)(=O)c2cccc(Nc3ccc(-c4cccc(F)c4)cn3)c2)CC1,-3% (inactive),27% (inactive),5% (inactive),99% (active),inactive,inactive,inactive,inactive
CN(C)CCN(C)Cc1ccc(-c2ccc3c(Nc4ccc(F)cc4Cl)ccnc3c2)o1,100% (active),31% (inactive),5% (inactive),101% (active),inactive,inactive,inactive,inactive
CCCCCCc1cc(Oc2c(I)cc(C[C@H](N)C(=O)O)cc2I)ccc1O,-5% (inactive),-2% (inactive),-1% (inactive),97% (active),inactive,inactive,inactive,inactive
COc1ccc2c(NN=Cc3cccc([N+](=O)[O-])c3)ccnc2c1,99% (active),-10% (inactive),5% (inactive),101% (active),inactive,inactive,inactive,inactive
Oc1ccc2ccccc2c1CNCC1CCCCC1,93% (active),-12% (inactive),-5% (inactive),98% (active),inactive,inactive,inactive,inactive
Oc1ccc(CCNCCCCCCNCCc2ccc(-c3ccccc3)cc2)cc1O,8% (inactive),72% (active),1% (inactive),101% (active),inactive,inactive,inactive,inactive
COc1ccc(C(=O)[C@H]2C[C@@H]2CN(C)CCC(O)c2ccc(Cl)c(Cl)c2)cc1 (stereo partly drawn),86% (active),24% (inactive),-8% (inactive),94% (active),inactive,inactive,inactive,inactive
CC(CN(C)C)C(=O)Nc1cccc(-c2cccc(-c3nc4ccc(F)cc4[nH]3)c2)c1 (stereo not drawn),94% (active),29% (inactive),5% (inactive),101% (active),inactive,inactive,inactive,inactive
